This passage reports binding signal results from PMC10726135, “HNF4α isoforms regulate the circadian balance between carbohydrate and lipid metabolism in the liver”.

In all, about 18,000 sequences were measured (“log2 normalized intensity”: median about 0.39, highest 2% from about 6.6 on). Many of the other results were omitted from the sample, so the highest values are more common in it than they were.

For the experiment, the target named is T1, HNF4alpha2 (COS-7 nuclear extract) (Homo sapiens, UniProt P41235 1-474).
T1 sequence: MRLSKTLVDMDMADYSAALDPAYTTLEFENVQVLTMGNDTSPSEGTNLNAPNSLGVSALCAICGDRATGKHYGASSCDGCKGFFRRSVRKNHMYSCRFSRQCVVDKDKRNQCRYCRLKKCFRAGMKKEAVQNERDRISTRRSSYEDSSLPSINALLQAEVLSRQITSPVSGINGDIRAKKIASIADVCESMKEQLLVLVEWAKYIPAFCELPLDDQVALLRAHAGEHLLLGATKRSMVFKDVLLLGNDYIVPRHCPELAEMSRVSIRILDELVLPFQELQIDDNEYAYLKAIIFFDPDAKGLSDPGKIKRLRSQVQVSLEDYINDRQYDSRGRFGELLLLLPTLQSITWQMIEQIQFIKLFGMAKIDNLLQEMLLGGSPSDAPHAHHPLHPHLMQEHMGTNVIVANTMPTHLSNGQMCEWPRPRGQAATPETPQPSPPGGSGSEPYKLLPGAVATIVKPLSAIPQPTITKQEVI
In words: protein-binding microarray; COS-7 nuclear extract on double-stranded Agilent 4x180k PBM; binding buffer, salt, pH and temperature not given in the material; high values mean tight binding. The following applies: chain copies: 2; label: 3' end of strand 1 on the slide; dsDNA, one strand shown. The method, boiled down: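 Nuclear extracts came from COS-7 cells transiently transfected by CaPO4 with a human HNF4α isoform expression vector. They were applied to a custom Agilent SurePrint G3 4x180k array of ~60-nt oligonucleotides, made double-stranded, with ~44,000 test sequences spotted in quadruplicate. Bound HNF4α was imaged at 2-µm resolution on an Agilent G2565CA scanner. Binding signal was taken as background-corrected, normalized gProcessedSignal from Agilent software.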
In the case of “AAGGATCAAGGACCTGCTCTGGGGCTACCTGCCTAGGGAGATTAGAGTATCGGTCGA”, the binding signal was -0.978 log2 normalized intensity.
The same measure for “ATTCCCTTTCTCCTCCCCTCCCCTCCCCCCGCCTAGGGAGATTAGAGTATCGGTCGA”: 6.91 log2 normalized intensity; for “TGTCTCCCTCTGCAGCAAAGTCCAGGCATAGCCTAGGGAGATTAGAGTATCGGTCGA”: 1.13 log2 normalized intensity.
On to “AAACTTATCTTGTGACCTTTGACTCATTATGCCTAGGGAGATTAGAGTATCGGTCGA”, for which the binding signal was 6.43 log2 normalized intensity.
For “ATCTTCCTCCCCCCTTGGCTACATGTTTGTGCCTAGGGAGATTAGAGTATCGGTCGA”, the binding signal is 3.7 log2 normalized intensity.
Regarding “ACACAAACTATGACCTTTGAAACTTACATTGCCTAGGGAGATTAGAGTATCGGTCGA”, the binding signal was 5.64 log2 normalized intensity.
As for “ATTTGAGGGTGACACTGCTCTCTCCAGGGGGCCTAGGGAGATTAGAGTATCGGTCGA”, the binding signal is -0.738 log2 normalized intensity.
The same measure for “GCTGAGGAATTTGGACTTCAGCCCAGGCTGGCCTAGGGAGATTAGAGTATCGGTCGA”: 3.66 log2 normalized intensity.
The same measure for “ATGACCCAAACTTCACAAAAATGAGTGCAAGCCTAGGGAGATTAGAGTATCGGTCGA”: -0.838 log2 normalized intensity.
In the case of “GTTAGGAAACACTCTGTTTGTAAAGTCTACGCCTAGGGAGATTAGAGTATCGGTCGA”, the binding signal was 0.577 log2 normalized intensity.
The figure for “CTTCAAGTCAGTTGCATGCAACCTTTGTCCGCCTAGGGAGATTAGAGTATCGGTCGA” is 5.67 log2 normalized intensity; for “GAGTGGACTTTGGCTTATGCAAATGTTATGGCCTAGGGAGATTAGAGTATCGGTCGA” it is 4.25 log2 normalized intensity; for “GTCTGCCTGACTCCAGAGTCCAAACTGGGAGCCTAGGGAGATTAGAGTATCGGTCGA” it is 2.17 log2 normalized intensity.
The figure for “CATGGACTTTGAACCAAGATATGCTAACATGCCTAGGGAGATTAGAGTATCGGTCGA” is 4.81 log2 normalized intensity; for “TTATATCAGAGGAATGTCTGACCAACCTGTGCCTAGGGAGATTAGAGTATCGGTCGA” it is 0.0786 log2 normalized intensity; for “TTCTGGTCAAAGGTCAATGAAGCTCTTGCTGCCTAGGGAGATTAGAGTATCGGTCGA” it is 5.65 log2 normalized intensity.
For “TTCAAAGGACAGACTTTGGACCTGGCCCTCGCCTAGGGAGATTAGAGTATCGGTCGA”, the binding signal was determined as 5.66 log2 normalized intensity.
“GGAGACCACTGGTGTAAGCTCTGGAGTCCAGCCTAGGGAGATTAGAGTATCGGTCGA”: the binding signal stood at 0.767 log2 normalized intensity.
The figure for “GGGTATGAATTTAACCTTTGCTCTCTGAAAGCCTAGGGAGATTAGAGTATCGGTCGA” is 5.68 log2 normalized intensity; for “CTTTAGGACTTTGAACCTTGGGTCTGTAATGCCTAGGGAGATTAGAGTATCGGTCGA” it is 6.04 log2 normalized intensity.
The figure for “TGGGTATGTCTGTAGGTAAGCACAAAGTACGCCTAGGGAGATTAGAGTATCGGTCGA” is 1.92 log2 normalized intensity; for “AAAGAGATTGGACTTTGGCCTGTGAATCCAGCCTAGGGAGATTAGAGTATCGGTCGA” it is 8.37 log2 normalized intensity.
The same measure for “GTGGACTTTGTCCTGTGGGCTGTAAAAATCGCCTAGGGAGATTAGAGTATCGGTCGA”: 5.03 log2 normalized intensity; for “CTATGTCAGGCCATTTCACCTTTGCCCTGTGCCTAGGGAGATTAGAGTATCGGTCGA”: 6.82 log2 normalized intensity.
As to “GGATAATGTGCCCTTTGTACCTGGGGCAAAGCCTAGGGAGATTAGAGTATCGGTCGA”, the binding signal was determined as 5.03 log2 normalized intensity.
The figure for “GCATGGCTCAGTCCAAGTCCAAAGGTCTGAGCCTAGGGAGATTAGAGTATCGGTCGA” is 5.39 log2 normalized intensity; for “TGACAACTGAATGTGACCTTTTGGACCACAGCCTAGGGAGATTAGAGTATCGGTCGA” it is 6.82 log2 normalized intensity.
The figure for “AGTAACCTGACCCCCAGTGGAATGTGCCCTGCCTAGGGAGATTAGAGTATCGGTCGA” is 3.87 log2 normalized intensity; for “AAGTTCAAGTAGATAAAATCAAACAGATGTGCCTAGGGAGATTAGAGTATCGGTCGA” it is 1.02 log2 normalized intensity; for “CTGGTTCTGCAAGGCAACTGACCTTTGGATGCCTAGGGAGATTAGAGTATCGGTCGA” it is 8.08 log2 normalized intensity.
As for “AACACTATCTTCTTTCAGTGTTGACCTTTGGCCTAGGGAGATTAGAGTATCGGTCGA”, the binding signal came out at 6.87 log2 normalized intensity.
The same measure for “GGCCCAGAGCACAACCTTTGGCCGTGCATGGCCTAGGGAGATTAGAGTATCGGTCGA”: 2.45 log2 normalized intensity.
In the case of “GTGAGTGGACTTTGGTCCTGGTCAGACTTGGCCTAGGGAGATTAGAGTATCGGTCGA”, the binding signal worked out at 5.76 log2 normalized intensity.
The same measure for “AGCTCGCTCAGCTGGTTGCCCCTTTGACCCGCCTAGGGAGATTAGAGTATCGGTCGA”: 7.89 log2 normalized intensity.
Regarding “GAGACTTTGGACTTTGGACTTGGGACTTTCGCCTAGGGAGATTAGAGTATCGGTCGA”, the binding signal was found to be 9.27 log2 normalized intensity.
For “AAAAAACCCTAGAGATGTACACAGTTCAAAGCCTAGGGAGATTAGAGTATCGGTCGA”, the binding signal was found to be -0.874 log2 normalized intensity.
The same measure for “AGAGTGAGCAGCACTTTTGGAGTTTGACCTGCCTAGGGAGATTAGAGTATCGGTCGA”: 7.73 log2 normalized intensity; for “AACGGTTCAAAGGACAGACTTTGGACCTGGGCCTAGGGAGATTAGAGTATCGGTCGA”: 7.15 log2 normalized intensity; for “GACTTTGGTTGGATTTCTTGGCTTCTCTTGGCCTAGGGAGATTAGAGTATCGGTCGA”: 1.04 log2 normalized intensity.
The same measure for “TCACACACACACACACACACACCCCACACAGCCTAGGGAGATTAGAGTATCGGTCGA”: 1.75 log2 normalized intensity; for “GAGACCCATTTTGGACTTTGACCTCCAAAAGCCTAGGGAGATTAGAGTATCGGTCGA”: 10.7 log2 normalized intensity.
The figure for “TGGTTTTATGGTGTCTTATCTTCCTCTGGCGCCTAGGGAGATTAGAGTATCGGTCGA” is 1.96 log2 normalized intensity; for “ATATCTATATGTTTACATATCACTGTACTCGCCTAGGGAGATTAGAGTATCGGTCGA” it is 2.08 log2 normalized intensity.
